Bioassay records: PubChem BioAssay, National Center for Advancing Translational Sciences (NCATS)
FMDV inh: blocks foot and mouth disease virus. FMDV antiviral cell-based qHTS. Potency, µM (top dose mostly 57.9 µM), actives largely listed as inhibitors. hit rate 1.2% among 410,000; calls by dose curve; tested in HEK293T cells; also: read-out not given here; nearly all actives have a fitted effect of over 45% in size
VACV mCherry inh: inhibitors of vaccinia virus infection (mCherry reporter signal); Vaccinia virus mCherry reporter infection, fluorescence; Potency, µM (highest dose often 36.5 µM), actives largely listed as inhibitors; hit rate 0.63% among 310,000; AID 720579; calls by dose curve; tested in A549 cells; also: nearly all actives have a fitted effect of over 35% in size
Lassa entry inh: inhibitors of Lassa virus binding or cell entry | hit rate 1.2% among 300,000 | Potency, µM (highest dose often 37.9 µM), hits mostly inhibitors | AID 540256 | Lassa virus pseudotype entry inhibition, cell reporter; calls by dose curve; tested in HEK293 cells; also: nearly all actives have a fitted effect of over 50% in size
VACV Venus inh: vaccinia inhibition (Venus reporter) | hit rate 0.46% among 330,000 | Vaccinia virus Venus reporter expression, fluorescence | Potency, µM (titrated, usually from 36.5 µM), most hits filed as inhibitors; calls by dose curve; tested in A549 cells; also: nearly all actives have a fitted effect of over 30% in size
HCMV inh: inhibitors of human cytomegalovirus; HFF cells, HCMV-luciferase reporter, 72 h; hits give low values; activity change, negative = inhibition, % at 57.5 µM; hit rate 4.5% among 410,000; in the data active = activity change below about -60%; inconclusive = no clear call, values can overlap the other calls; inactive = above about -39%
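Inhibition of viral replication was scored as loss of reporter luminescence in HFFs infected with HCMV-luciferase (MOI 1 PFU/cell) for 72 h; compounds tested at 2 doses, normalized to buffer and Salinomycin controls.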
MARV entry inh: inhibitors of Marburg virus binding or cell entry. Marburg virus pseudotyped entry inhibition, cell reporter. Potency, µM (top dose mostly 37.8 µM), actives largely listed as inhibitors. hit rate 1.8% among 300,000. AID 540276; calls by dose curve; tested in HEK293 cells
Hits are given with their value; n = inactive; u = inconclusive; x = no result given; + = active, no number; ! = a repeat was not active. Hits are enriched below; roughly 6.5% of the tested compounds scored in any of these assays.

SMILES	FMDV inh	VACV mCherry inh	Lassa entry inh	VACV Venus inh	HCMV inh	MARV entry inh
CCOC(=O)c1cc(S(=O)(=O)Nc2cc(OC)ccc2OC)[nH]n1	n	n	n	n	n	x
Cc1cc(/C=N/n2cnnc2)c(C)n1-c1ccc(Cl)cc1	n	n	n	n	n	u
O=C(NCc1ccccc1Cl)C1CCCN(c2nc3ccccc3n3cccc23)C1 (stereo not given)	n	n	n	n	n	x
COc1ccc(OC)c(N/C(C)=C/C(=O)c2ccccc2)c1	n	n	n	n	n	u
Cc1ccc(CN2CCN(Cc3ccncc3)CC2CCO)o1 (stereo not given)	n	n	n	n	n	n
COC1=C(C)C(O)=C(C(=O)/C=C/c2ccccc2)C(=O)C1(C)C	n	11µM	x	u	-77	x
COc1ccc(C2c3ccc4ccccc4c3Oc3ncn(CCO)c(=N)c32)cc1 (stereo not given)	n	n	8.91µM	n	x	u
CCOc1ccccc1N(CC(=O)N1CCC(C(N)=O)CC1)S(=O)(=O)c1ccc(SC)cc1	n	n	n	n	-70	n
O=C(c1c[nH]c2ccccc12)N1CCOCC1	n	n	n	n	n	n
CCc1ccccc1NC(=O)CNC(=O)c1ccc(S(=O)(=O)NCc2ccco2)cc1	n	n	x	n	-102.1	x
CN(C)c1ccc(/C=N/N=C/c2ccccc2O)cc1	n	n	u	n	n	5.6µM
N#C[C@H](C(=O)NC1CC1)c1nc2ccccc2nc1N1CCN(C/C=C\c2ccccc2)CC1	x	x	x	x	x	n
COc1ccc(N2C(=O)[C@@H]3C[C@H]2CN3Cc2cccn2-c2ccccn2)cc1Cl	n	n	x	n	x	x
COc1cccc(/C=N/NC(=O)c2cc3c(OC)cccc3[nH]2)c1O	n	u	n	u	-75.0	u
Cc1ccc(OCC(=O)Nc2ccc3c(c2)nc(CCN2CCC(C)CC2)n3C)cc1	n	n	u	n	-70	u
O=C(NC(=S)NNC(=O)c1ccccc1O)c1ccccc1	n	u	n	n	n	n
CCc1cccc(NC(=O)C2CCN(S(=O)(=O)c3cccs3)CC2)c1	u	n	n	n	n	n
Cc1nc2sccn2c1CN1CCC2(CC1)CC2C(=O)Nc1ccc2c(c1)OCO2 (stereo not given)	n	n	x	n	x	x
O=C(Nc1ccc(Oc2cccc3ccccc23)cc1)c1ccco1	n	x	u	n	-67.7	u
Cc1ccccc1N1C(=O)C2C3C=CC(CC3)C2C1=O (stereo not given)	n	n	n	n	n	n
Cc1noc(C)c1-c1ccc2ncnc(N3CCOCC3)c2c1	n	x	x	x	x	x
CCOC(=O)Cn1nc(C)c(NC(=O)COc2ccc(C)c(C)c2)c1C	n	n	n	n	-61	n
COc1cc(OC)cc(-c2cc3nc(C)c(CCC(=O)Nc4ccccc4OC)c(C)n3n2)c1	u	n	u	n	-61.6	u
Cc1cc(C)n(-c2nc3ccccc3c(=O)n2OCC#N)n1	n	2.5µM	u	u	-89	7.9µM
CC(=O)c1cccc([N+](=O)[O-])c1	n	n	x	n	n	x
SMILES	FMDV inh	VACV mCherry inh	Lassa entry inh	VACV Venus inh	HCMV inh	MARV entry inh
Cc1cccc(N(CC(=O)N(C)Cc2ccccc2)S(=O)(=O)c2ccccc2)c1C	n	n	n	n	-63	u
O=S1(=O)CCOC[C@H](c2ccccc2)N1Cc1ccc(Cl)cc1Cl	x	n	x	n	x	x
CSc1ccc(/C=C2\C=C(C(O)c3ccc(SC)cc3)c3ccccc32)cc1 (stereo not given)	x	n	x	u	x	x
COc1ccc(OCC(=O)Nc2ccc(N3CCN(C(=O)c4ccco4)CC3)cc2)cc1	n	n	n	n	u	u
COc1ccccc1CNC(=O)N1CCN(S(=O)(=O)c2ccc(Cl)cc2)CC1	n	n	n	n	n	n
CCOc1ccc(NC(=O)c2cc(OC)nc3ccccc23)cc1	n	n	u	n	-64	n
CCN1CCN(c2cc(C)c3cc(NC(=S)N4CCCC(C)C4)ccc3n2)CC1 (stereo not given)	n	u	u	n	-71	7.9µM
COc1cc2c(cc1OC)C(C)N(C(=O)c1cc(C)on1)CC2 (stereo not given)	n	u	u	u	-66	n
O=C1Nc2ccccc2/C1=N/N=C/c1ccc(-c2ccc([N+](=O)[O-])cc2)o1	n	x	x	x	-83	x
O=C(Nc1ccc2oc(-c3cccc(Cl)c3Cl)nc2c1)c1cccc(Br)c1	n	u	n	u	-74	x
CC(=O)CN1C(=O)NC(c2ccccc2)(c2ccccc2)C1=O	n	n	n	n	n	n
COc1cc(OC)c(N(C)S(=O)(=O)c2cccc(C(=O)OCC(=O)c3c[nH]c4ccccc34)c2)cc1Cl	8.91µM	n	u	n	u	u
COc1ccc2c(c1)CCc1c(C(=O)Nc3c(C)nn(Cc4ccccc4)c3C)noc1-2	28µM	u	n	u	-67!	n
